Experimental data taken from PubChem BioAssay (EPA / NIEHS).
Active and inactive are the calls of the source. The calls were made as follows: active = hit-call score of the fitted dose curve at least 0.9, where 1 is the maximum; inactive = score below 0.9.

Assays:
[1] = ATG_CRE_CIS: Attagene CIS-FACTORIAL HepG2 Assay for human cAMP Responsive Element (CRE) binding protein 3 (AID 2282926); settings: HepG2 CRE cis-reporter, Attagene multiplexed mRNA; actives raise or lower the signal
Method in brief: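 Induced reporter mRNA from a CRE cis element, measured in HepG2 among many multiplexed units at 24 h. Detection used RT-PCR plus capillary electrophoresis of fluorescent fragments; DMSO served as negative control.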

[2] = biological target: CCAAT/enhancer-binding protein beta (Homo sapiens) (UniProt P17676); assay: ATG_C_EBP_CIS: Attagene CIS-FACTORIAL HepG2 Assay for human CCAAT/Enhancer Binding Protein (C/EBP) beta (AID 2282927); settings: HepG2 Attagene cis-factorial transcription factor reporter; actives raise or lower the signal
Chain of CCAAT/enhancer-binding protein beta (Homo sapiens) (P17676 whole entry, looked up, the tested form may be a part): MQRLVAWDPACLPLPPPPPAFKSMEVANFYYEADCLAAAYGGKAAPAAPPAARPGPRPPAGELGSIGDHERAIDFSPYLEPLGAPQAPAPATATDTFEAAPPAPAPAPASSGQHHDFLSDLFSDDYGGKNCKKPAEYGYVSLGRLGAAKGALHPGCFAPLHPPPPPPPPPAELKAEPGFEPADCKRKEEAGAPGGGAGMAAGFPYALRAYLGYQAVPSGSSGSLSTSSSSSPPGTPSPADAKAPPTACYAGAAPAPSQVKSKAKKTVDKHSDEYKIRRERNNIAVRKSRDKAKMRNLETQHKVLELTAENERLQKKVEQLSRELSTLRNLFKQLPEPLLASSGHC
Method in brief: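 Endogenous C/EBPb-driven reporter transcripts measured in transfected human HepG2 cells at 24 h via RT-PCR and capillary electrophoresis of labelled fragments. Activity fitted in both directions relative to DMSO baseline.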

[3] = ATG_CMV_CIS: Attagene CIS-FACTORIAL HepG2 Assay for human CMV (Internal Marker) (AID 2282928); settings: HepG2 CMV promoter reporter, transcription factor profiling; actives raise or lower the signal;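 also: endpoint acts as a background internal control marker rather than a target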
Method in brief: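 Readout: fluorescent reporter cDNA fragments separated by capillary electrophoresis after RT-PCR and HpaI cut. Cells: HepG2 carrying transfected cis-promoter reporter constructs, dosed 24 h. Endpoint serves as background internal-marker control, fit bidirectionally versus DMSO.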

[4] = ATG_DR4_LXR_CIS: Attagene CIS-FACTORIAL HepG2 Assay for human Liver X Receptor (LXR), DR4 submotif (AID 2282929); settings: HepG2 Attagene DR4 cis-reporter, mRNA transcription; actives raise or lower the signal
Method in brief: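 DR4 cis-reporter in HepG2, 24 h exposure. Detection: RT-PCR, 6-FAM labelling, CE fragment analysis. Endpoint fitted bidirectionally, DMSO = baseline.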

[5] = biological target: Aryl hydrocarbon receptor (Homo sapiens) (UniProt P35869); assay: ATG_Ahr_CIS: Attagene CIS-FACTORIAL HepG2 Assay for human Aryl Hydrocarbon Receptor (Ahr) (AID 2282930); settings: HepG2 AhR cis-factorial reporter transcription; actives raise or lower the signal
Chain of Aryl hydrocarbon receptor (Homo sapiens) (P35869 whole entry, looked up): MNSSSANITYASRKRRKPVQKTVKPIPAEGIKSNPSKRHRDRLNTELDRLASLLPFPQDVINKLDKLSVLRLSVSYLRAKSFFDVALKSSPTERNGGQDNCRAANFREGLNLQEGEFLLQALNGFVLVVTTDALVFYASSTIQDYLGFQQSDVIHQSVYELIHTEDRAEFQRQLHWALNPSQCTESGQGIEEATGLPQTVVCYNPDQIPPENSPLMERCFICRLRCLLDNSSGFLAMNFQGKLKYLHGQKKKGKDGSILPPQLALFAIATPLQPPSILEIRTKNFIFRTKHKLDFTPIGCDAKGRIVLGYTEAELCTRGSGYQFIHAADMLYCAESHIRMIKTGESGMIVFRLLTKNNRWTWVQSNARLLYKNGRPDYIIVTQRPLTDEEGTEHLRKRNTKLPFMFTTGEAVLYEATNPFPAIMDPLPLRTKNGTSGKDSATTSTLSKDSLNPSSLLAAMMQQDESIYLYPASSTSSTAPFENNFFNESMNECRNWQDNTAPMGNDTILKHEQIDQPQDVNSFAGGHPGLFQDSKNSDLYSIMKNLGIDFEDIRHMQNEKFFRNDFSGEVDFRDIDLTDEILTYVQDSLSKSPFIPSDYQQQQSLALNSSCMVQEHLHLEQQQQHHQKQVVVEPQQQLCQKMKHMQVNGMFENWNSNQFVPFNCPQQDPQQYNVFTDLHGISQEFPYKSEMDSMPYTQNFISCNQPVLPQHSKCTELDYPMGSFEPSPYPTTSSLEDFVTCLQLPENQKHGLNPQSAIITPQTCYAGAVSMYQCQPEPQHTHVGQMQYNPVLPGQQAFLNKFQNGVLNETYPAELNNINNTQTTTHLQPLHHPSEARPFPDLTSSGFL
Method in brief: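 Reporter mRNA levels, quantified by RT-PCR and fluorescent capillary electrophoresis, reflect endogenous AhR transcriptional activity in HepG2 cells carrying transfected cis-promoter reporter constructs. Readout at 24 h post-dose; gain or loss fitted against DMSO baseline.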

[6] = ATG_AP_2_CIS: Attagene CIS-FACTORIAL HepG2 Assay for human Activator Protein 2 (AP-2) (AID 2282932); settings: HepG2 AP-2 cis-reporter, Attagene transcription factor profiling; actives raise or lower the signal
Method in brief: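 Endogenous transcription factor activity is reported through transfected multiplex reporter constructs in HepG2, after 24 h of compound exposure. Transcripts were quantified by RT-PCR and capillary electrophoresis of fluorescent fragments. Bidirectional fit against DMSO.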

[7] = ATG_BRE_CIS: Attagene CIS-FACTORIAL HepG2 Assay for human Bone Morphogenetic Protein (BMP) Response Element (BRE) (AID 2282933); settings: HepG2 BMP response element reporter, Attagene transcription factor profiling; actives raise or lower the signal
Method in brief: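 Read-out: reporter mRNA induction quantified by RT-PCR and capillary electrophoresis after 24 h chemical exposure of transfected HepG2 cells. Endogenous factor activity on the BMP response element; gain or loss fitted against DMSO baseline.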

[8] = biological target: Retinoic acid receptor alpha (Homo sapiens) (UniProt P10276); assay: ATG_DR5_RAR_CIS: Attagene CIS-FACTORIAL HepG2 Assay for human Retinoic Acid Receptor Alpha (RARE), DR5 submotif (AID 2282934); settings: HepG2 Attagene cis-factorial RARE DR5 reporter, mRNA; actives raise or lower the signal;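 as to AC50: reporter responds to endogenous RAR alpha beta and gamma in HepG2 not RARA alone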
Chain of Retinoic acid receptor alpha (Homo sapiens) (P10276 whole entry, looked up): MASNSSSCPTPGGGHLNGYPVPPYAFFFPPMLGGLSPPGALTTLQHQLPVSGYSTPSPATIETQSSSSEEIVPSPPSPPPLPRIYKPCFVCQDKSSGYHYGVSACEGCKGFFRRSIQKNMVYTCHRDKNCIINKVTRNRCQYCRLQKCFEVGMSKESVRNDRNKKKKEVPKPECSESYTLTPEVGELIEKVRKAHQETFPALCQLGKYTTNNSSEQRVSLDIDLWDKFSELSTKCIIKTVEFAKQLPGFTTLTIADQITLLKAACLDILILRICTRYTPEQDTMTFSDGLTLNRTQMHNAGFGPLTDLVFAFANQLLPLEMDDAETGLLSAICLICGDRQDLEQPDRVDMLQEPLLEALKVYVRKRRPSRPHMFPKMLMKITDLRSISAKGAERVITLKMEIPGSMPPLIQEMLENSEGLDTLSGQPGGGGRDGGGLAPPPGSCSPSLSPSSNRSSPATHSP
Method in brief: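 Reporter transcripts from a DR5-regulated unit, measured via RT-PCR plus capillary electrophoresis, reflect endogenous RAR activity in transiently transfected human HepG2 liver cells. Exposure lasted 24 h; gain or loss of signal scored against DMSO.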

[9] = biological target: Transcription factor E2F1 (Homo sapiens) (UniProt Q01094); assay: ATG_E2F_CIS: Attagene CIS-FACTORIAL HepG2 Assay for human E2F Transcription Factor 1 (AID 2282935); settings: HepG2 Attagene cis-reporter, E2F reporter RNA transcripts; actives raise or lower the signal
Chain of Transcription factor E2F1 (Homo sapiens) (Q01094 whole entry, looked up): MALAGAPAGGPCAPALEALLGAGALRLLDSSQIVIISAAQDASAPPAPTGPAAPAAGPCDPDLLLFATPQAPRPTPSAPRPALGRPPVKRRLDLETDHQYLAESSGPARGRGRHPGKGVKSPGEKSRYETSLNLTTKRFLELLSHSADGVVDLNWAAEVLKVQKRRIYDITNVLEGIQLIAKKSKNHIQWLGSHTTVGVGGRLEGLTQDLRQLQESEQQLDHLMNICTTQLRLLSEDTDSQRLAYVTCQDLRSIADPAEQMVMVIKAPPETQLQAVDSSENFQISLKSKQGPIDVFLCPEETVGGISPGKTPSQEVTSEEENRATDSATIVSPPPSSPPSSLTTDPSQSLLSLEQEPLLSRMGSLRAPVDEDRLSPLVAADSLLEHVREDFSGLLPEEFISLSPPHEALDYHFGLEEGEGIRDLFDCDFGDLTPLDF
Method in brief: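 Gain or loss of reporter transcript, fitted against DMSO, reflects E2F1-driven transcription. Transiently transfected HepG2 dosed 24 h before RNA isolation. Quantified by fluorescent RT-PCR products separated by capillary electrophoresis.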

[10] = ATG_E_Box_CIS: Attagene CIS-FACTORIAL HepG2 Assay for human Enhancer Box (E-box) (AID 2282936); settings: HepG2 E-box cis-reporter transcription, actives raise or lower the signal
Method in brief: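 E-box-driven reporter transcripts measured in transiently transfected HepG2 after 24 h exposure: RNA reverse-transcribed, PCR-amplified, fluorescently labelled, digested and resolved by capillary electrophoresis. Gain or loss relative to DMSO.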

[11] = ATG_M_61_CIS: Attagene CIS-FACTORIAL HepG2 Assay for M61 Transcription Factor (Internal Marker) (AID 2282937); settings: HepG2 Attagene CIS-FACTORIAL M61 internal marker reporter; actives raise or lower the signal
Method in brief: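 Background-control endpoint: HepG2 cells with cis-regulated reporter constructs, 24 h exposure, reporter mRNA detected via fluorescent primer extension and capillary electrophoresis; values from bidirectional fitting with DMSO baseline.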

[12] = ATG_EGR_CIS: Attagene CIS-FACTORIAL HepG2 Assay for human Early Growth Response 1 (EGR1) (AID 2282938); settings: HepG2 Attagene CIS-FACTORIAL EGR reporter mRNA; actives raise or lower the signal
Method in brief: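 Endpoint derived by bidirectional fitting versus DMSO vehicle. Method: cis-promoter reporter units transfected into HepG2, 24 h dosing, RNA isolation, RT-PCR with 6-FAM primer extension and HpaI digestion, then capillary electrophoresis fluorescence detection.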

[13] = ATG_M_19_CIS: Attagene CIS-FACTORIAL HepG2 Assay for M19 Transcription Factor (Internal Marker) (AID 2282939); settings: HepG2 Attagene CIS-FACTORIAL M19 internal marker reporter; actives raise or lower the signal
Method in brief: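 Readout: fluorescent reporter-transcript fragments by capillary electrophoresis after RT-PCR. Human HepG2 liver cells carried transfected MRTU constructs reporting endogenous transcription-factor activity; exposure 24 h. Gain or loss of signal fitted relative to DMSO.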

[14] = ATG_Ets_CIS: Attagene CIS-FACTORIAL HepG2 Assay for human Erythroblast Transformation Specific (ETS) (AID 2282941); settings: HepG2 ETS cis-reporter transcription, actives raise or lower the signal
Method in brief: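 RT-PCR/capillary electrophoresis fluorescence read-out of reporter mRNA; HepG2 transient multi-reporter transfection; 24 h compound exposure; gain or loss of signal fitted bidirectionally relative to DMSO.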

[15] = biological target: Hepatocyte nuclear factor 3-beta (Homo sapiens) (UniProt Q9Y261); assay: ATG_FoxA2_CIS: Attagene CIS-FACTORIAL HepG2 Assay for human Forkhead box A2 (FOXA2) (AID 2282942); settings: HepG2 cis-reporter transcription factor activity, 24 h; actives raise or lower the signal
Chain of Hepatocyte nuclear factor 3-beta (Homo sapiens) (Q9Y261 whole entry, looked up): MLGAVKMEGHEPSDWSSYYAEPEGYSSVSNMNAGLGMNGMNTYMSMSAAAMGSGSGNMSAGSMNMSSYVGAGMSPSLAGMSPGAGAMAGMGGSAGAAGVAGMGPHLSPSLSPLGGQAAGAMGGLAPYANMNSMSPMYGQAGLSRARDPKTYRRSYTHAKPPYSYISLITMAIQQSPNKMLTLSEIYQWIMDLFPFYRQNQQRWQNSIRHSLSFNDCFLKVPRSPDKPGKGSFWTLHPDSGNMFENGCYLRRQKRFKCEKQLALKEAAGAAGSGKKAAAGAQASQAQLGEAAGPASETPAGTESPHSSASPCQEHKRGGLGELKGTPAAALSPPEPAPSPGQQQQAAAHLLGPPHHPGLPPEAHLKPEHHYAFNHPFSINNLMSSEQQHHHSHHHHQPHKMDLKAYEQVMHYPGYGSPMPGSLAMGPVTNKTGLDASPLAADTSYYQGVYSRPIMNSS
Method in brief: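 Measured: reporter mRNA induction or loss in HepG2 transiently carrying multiple cis-regulated reporter units, 24 h after dosing. Quantified by RT-PCR plus capillary electrophoresis, normalised to DMSO.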

[16] = ATG_FoxO_CIS: Attagene CIS-FACTORIAL HepG2 Assay for human Forkhead box O (FoxO) (AID 2282943); settings: HepG2 Attagene cis-reporter, FoxO element, mRNA; actives raise or lower the signal
Method in brief: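 Endogenous transcription factor activity read from multiplexed cis-promoter reporter transcripts in transiently transfected HepG2, 24 h after dosing. Reporter RNA measured via RT-PCR plus capillary electrophoresis of FAM-labeled products; gain or loss relative to DMSO.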

[17] = ATG_GATA_CIS: Attagene CIS-FACTORIAL HepG2 Assay for human GATA Binding Protein (AID 2282944); settings: HepG2 GATA cis-element reporter, Attagene multiplex mRNA; actives raise or lower the signal
Method in brief: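 Read-out: fluorescent reporter mRNA fragments resolved by capillary electrophoresis after RT-PCR. Human liver HepG2 cells carried transiently transfected cis-regulated reporter constructs; chemicals incubated 24 h; gain or loss of signal fitted relative to DMSO.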

[18] = ATG_GLI_CIS: Attagene CIS-FACTORIAL HepG2 Assay for human Zinc Finger Protein GLI1 (AID 2282945); settings: HepG2, Attagene cis-factorial reporter mRNA, GLI element; actives raise or lower the signal
Method in brief: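 Bidirectional curve fits relative to DMSO, using reporter mRNA levels from RT-PCR plus capillary electrophoresis. Cells were HepG2 transiently carrying cis-regulated reporter constructs, harvested 24 h after dosing.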

[19] = ATG_AP_1_CIS: Attagene CIS-FACTORIAL HepG2 Assay for human Activator Protein 1 (AP-1) (AID 2282931); settings: HepG2 Attagene cis-factorial AP-1 reporter mRNA; actives raise or lower the signal
Method in brief: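 Cis-regulated reporter units transiently expressed in HepG2 report endogenous transcription-factor activity. Signal: reporter mRNA at 24 h, via RT-PCR and fluorescent capillary electrophoresis. Endpoint derived by bidirectional fitting, DMSO as negative control.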

[20] = ATG_ERE_CIS: Attagene CIS-FACTORIAL HepG2 Assay for Estrogen Response Element (ERE) (AID 2282940); settings: HepG2 ERE cis-reporter, Attagene RNA transcript; actives raise or lower the signal
Method in brief: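 Readout: reporter mRNA induction by RT-PCR, FAM-labelled primer extension, HpaI digestion and capillary electrophoresis, 24 h after dosing transfected HepG2 cells. Endogenous transcription factors act on cis-element-regulated reporters. Gain or loss fitted against DMSO.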

CSCCC=O
outcome [1]: inactive
outcome [2]: inactive
outcome [3]: inactive
outcome [4]: inactive
outcome [5]: inactive
outcome [6]: inactive
outcome [7]: inactive
AC50 [8]: 25.5 µM (active)
outcome [9]: inactive
outcome [10]: inactive
outcome [11]: inactive
outcome [12]: inactive
outcome [13]: inactive
outcome [14]: inactive
outcome [15]: inactive
outcome [16]: inactive
outcome [17]: inactive
outcome [18]: inactive

C1CCCCC1
outcome [1]: inactive
outcome [2]: inactive
outcome [3]: inactive
outcome [4]: inactive
outcome [5]: inactive
outcome [6]: inactive
outcome [7]: inactive
outcome [8]: inactive
outcome [9]: inactive
outcome [10]: inactive
outcome [11]: inactive
outcome [12]: inactive
outcome [13]: inactive
outcome [14]: inactive
outcome [15]: inactive
outcome [16]: inactive
outcome [17]: inactive
outcome [18]: inactive

C[C@H]1C[C@@H](O)CC(C)(C)C1
outcome [1]: inactive
outcome [2]: inactive
outcome [3]: inactive
outcome [4]: inactive
outcome [5]: inactive
outcome [6]: inactive
outcome [7]: inactive
outcome [8]: inactive
outcome [9]: inactive
outcome [10]: inactive
outcome [11]: inactive
outcome [12]: inactive
outcome [13]: inactive
outcome [14]: inactive
outcome [15]: inactive
outcome [16]: inactive
outcome [17]: inactive
outcome [18]: inactive

CC1(C)O[C@@H]2[C@@H](CO[C@@]3(COS(N)(=O)=O)OC(C)(C)O[C@@H]23)O1
outcome [1]: inactive
outcome [2]: inactive
outcome [3]: inactive
outcome [4]: inactive
outcome [5]: inactive
outcome [19]: inactive
outcome [7]: inactive
outcome [8]: inactive
outcome [9]: inactive
outcome [10]: inactive
outcome [11]: inactive
outcome [12]: inactive
outcome [13]: inactive
outcome [20]: inactive
outcome [14]: inactive
outcome [15]: inactive
outcome [16]: inactive
outcome [17]: inactive
outcome [18]: inactive
